# Source: PubChem
# HT1080-NT tox: kills 2HG-producing HT-1080-NT fibrosarcoma cells; HT-1080-NT fibrosarcoma viability, CellTiter-Glo ATP luminescence, 48 h; Potency, µM (top dose mostly 46.1 µM), without a hit: at the top dose activity, negative = less viability, most hits filed as cytotoxic; 1.6% of 360,000 active; AID 686970;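 note: NT is the 2HG producing partner of a matched IDH1 knockdown line; 0% = DMSO-treated cells and -100% = media-only wells without cells; nearly all actives have a fitted effect of over 55% in size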
#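 Luminescent CellTiter-Glo readout after 48 hours of compound exposure at 37 degrees C defined viability of HT-1080-NT cells. Activity was normalized to DMSO wells and cell-free media wells; concentration-response curves were fitted and assigned curve classes.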
# TDP1 cell noCPT: qHTS for Inhibitors of human tyrosyl-DNA phosphodiesterase 1 (TDP1): qHTS in cells in absence of CPT | DT40 Tdp1-/- hTDP1 cells, no CPT, ATP luminescence, 48 h | Potency, µM (series often up to 46.2 µM), for the others: top-dose activity change, negative = growth inhibition, most hits filed as inhibitors | 15% of 420,000 active | AID 686978, 2013; note: nearly all actives have a fitted effect of over 55% in size
#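 A cellular qHTS used chicken DT40 cells lacking endogenous Tdp1 but carrying stably transfected human TDP1. Compounds were applied without camptothecin, and cell growth kinetics were judged by ATP-dependent luminescence after ≥48 hr.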
# KB-3-1 cytotox: kills parental KB-3-1 adenocarcinoma cells; KB-3-1 viability, CellTiter-Glo ATP luminescence, 72 h; Potency, µM (top dose mostly 46.1 µM), usual class: cytotoxic; 1.4% of 400,000 active; note: nearly all actives have a fitted effect of over 60% in size
#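 Parental KB-3-1 adenocarcinoma cells in phenol-red-free DMEM with 10% FBS were pin-treated with compounds at several concentrations, incubated 72 h at 37 °C, and viability read by CellTiter-Glo luminescence; concentration-effect curves were fitted after normalization.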
# KB-V1 MDR tox: KB-V1 MDR subline cytotoxicity; KB-V1 MDR cells viability, CellTiter-Glo, 72 h; Potency, µM (top dose mostly 46.1 µM), usual class: cytotoxic; 3.4% of 400,000 active; AID 1347076; note: nearly all actives have a fitted effect of over 60% in size
#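 Luminescent ATP read-out (CellTiter-Glo, 10 min) measures survival of drug-selected KB-V1 MDR cells after 72 h, 37 degrees C compound exposure. Medium: phenol-red-free DMEM, 10% FBS. Values from fitted concentration-response curves.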
# HT1080 IDH1KD tx: HT-1080 IDH1 knockdown cell toxicity (counter line). 2% of 360,000 active. HT-1080 IDH1 knockdown viability, ATP luminescence, 48 h. Potency, µM (doses to about 46.1 µM), for inactives: top-dose activity, negative = toxicity, most hits filed as cytotoxic;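 note: 0% = DMSO wells and -100% = cell-free medium wells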
#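 % activity derives from luminescence (CellTiter-Glo), normalised to DMSO and no-cell wells. HT-1080-IDH1KD cells, 750/well, had 48 h compound exposure at 37 °C.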
# DT40 TDP1 CPT: DT40-hTDP1 cell growth loss with CPT. chicken DT40 Tdp1-/-;hTDP1 cells + 20 nM CPT, ATP luminescence, 48 h. Potency, µM (doses to about 46.2 µM), for inactives: top-dose activity change, negative = growth inhibition, usual class: inhibitors. 12% of 420,000 active. AID 686979; note: nearly all actives have a fitted effect of over 55% in size
#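 Cell growth measured by CellTiter-Glo luminescence after a minimum 48 h, 37 C compound exposure with 20 nM CPT in Tdp1-knockout DT40 cells stably expressing hTDP1, seeded 400/well; qHTS titration format.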
# * = called active by the depositor; i = inactive; ? = inconclusive; . = not tested or not shown; [ ] = another dose, or the depositor's remark. Shown are actives, neighbours in structure and some others; about 19% of the full set was active somewhere. Calls come from the whole dose curve; as a rule, active = well fitted curve in the direction sought with a large enough effect; inconclusive = small, poorly fitted or top-dose-only effect, or another doubt; inactive = no such curve, though single readings can be large; an effect the other way counts as inactive or inconclusive. Unless noted, % is set by controls: 0 for no effect and ±100 for the full control effect; potency is the fitted concentration of half-maximal effect.
SMILES,HT1080-NT tox,TDP1 cell noCPT,KB-3-1 cytotox,KB-V1 MDR tox,HT1080 IDH1KD tx,DT40 TDP1 CPT
COC(=O)[C@@]1(Cc2ccc(F)cc2)[C@H]2c3cc(C(=O)N4CCCC4)n(Cc4ccccc4)c3C[C@H]2CN1C(=O)c1ccccc1,?,23.1µM*,?,i,?,?
COCCCNc1ccn2nc(-c3cccc(OCc4ccccc4)c3)cc2n1,?,7.31µM*,i,i,?,?
CCOC(=O)c1cc(-c2ccc(N)cc2)sc1N,-8.4%,20.6µM*,i,i,?,18.4µM*
COc1ccccc1-c1c(C#N)c(N)nc2c1CCc1ccccc1-2,14.6µM*,6.51µM*,13µM*,16.4µM*,16.4µM*,6.51µM*
COc1ccc(S(=O)(=O)N(CC(=O)NCc2ccncc2)Cc2ccccc2)cc1,5.9%,11.6µM*,i,?,2.7%,?
O=C(c1ccccc1)N1N=C(c2ccccc2)CC1c1ccccc1O (configuration not stated),23.1µM*,?,i,i,25.9µM*,23.1µM*
Cc1ccnc(NC(=O)Nc2ccc3c(c2)OCO3)c1,16.4%,16.3%,i,i,-4.3%,4.7%
COc1cc(N2C(=O)CSC23C(=O)N(Cc2ccc(C)cc2)c2ccccc23)cc(OC)c1OC (configuration not stated),.,.,i,?,.,.
O=c1[nH]c(SCc2ccccc2)ncc1S(=O)(=O)c1ccccc1,9.8%,-15.4%,.,.,9.8%,-0.7%
O=C(Cc1ccccc1)Nc1ccc(NC(=O)c2cccs2)cc1Cl,-1.9%,8.4%,i,i,0.1%,?
CC(C)(C)[C@H]1COC(=O)[C@@H](NC(=O)OCC2c3ccccc3-c3ccccc32)C/C=C\C[C@@H](CC(=O)N[C@@H](CO)Cc2ccccc2)C(=O)N1,-2.2%,6.51µM*,i,?,3.0%,9.2µM*
Cc1ccc(Nc2nnc(-c3ccc(N4CCOCC4)c([N+](=O)[O-])c3)c3ccccc23)cc1,-18.3%,10.3µM*,i,i,-7.4%,11.6µM*
COc1ccccc1CNC(=O)CCC1N=C2c3ccccc3N=C(SCC(=O)Nc3ccc(F)cc3)N2C1=O (configuration not stated),.,-23.9%,i,i,.,-24.9%
Cc1ccc(S(=O)(=O)NCCc2ccncc2)cc1,4.3%,1.0%,i,i,0.0%,?
CN(C)CCNC(=O)c1ccc(-n2c(-c3ccccc3)cc3c2CCCC3)cc1,.,16.4µM*,.,.,.,?
CCCN(CC(=O)Nc1ccccc1OC)C(=O)CN1C(=O)NC(C)(C)C1=O,-0.3%,-22.5%,i,i,-3.6%,6.3%
O=C(Cn1c(=O)sc2ccccc21)Nc1ccccc1,-8.3%,20.6µM*,i,i,3.5%,25.9µM*
CCN(CC)S(=O)(=O)c1ccc(N2CCOCC2)c(NC(=O)c2c3c(nc4ccccc24)CCC3)c1,7.1%,14.6µM*,i,i,2.2%,14.6µM*
CN(Cc1ccccc1F)C(=O)CNC(=O)Cc1cccc2ccccc12,1.5%,-3.4%,i,?,7.9%,6.3%
Cc1cccc(N2CCN(C(=O)NCc3ccc(Cl)cc3)CC2)c1,?,20.6µM*,23.1µM*,8.2µM*,?,?
O=C(CSc1ncnc2nc[nH]c12)Nc1nnc(SCc2ccc(Cl)c(Cl)c2)s1,-17.0%,18.4µM*,i,i,-11.1%,-28.4%
CN(Cc1ccccc1)C(=O)CN1CCN(S(=O)(=O)c2ccccc2F)CC1,-3.9%,?,i,i,-3.7%,-26.9%
CCCOc1ccc(F)cc1-c1cc(C(=O)Nc2ccc(C(C)C)cc2)[nH]n1,?,25.9µM*,?,i,23.1µM*,?
N#CCC1c2ccccc2CCN1C(=O)Nc1cccc(C(F)(F)F)c1 (configuration not stated),12.6µM*,?,?,i,?,?
CCOC(=O)c1cccc(N)c1,.,-9.8%,.,.,.,-18.2%
SMILES,HT1080-NT tox,TDP1 cell noCPT,KB-3-1 cytotox,KB-V1 MDR tox,HT1080 IDH1KD tx,DT40 TDP1 CPT
COc1ccc(CN2CCOc3ccc(CN4CCCCC4CO)cc3C2)c(OC)c1 (configuration not stated),.,?,.,.,.,3.8%[9.04 µM]
COc1ccc(C2c3ccc4ccccc4c3Oc3ncn(CCCN(C)C)c(=N)c32)cc1 (configuration not stated),18.4µM*,4.61µM*,?,?,?,11.6µM*
CCOC(=O)c1c(C)c(-c2ccccc2)n(CC(=O)NC(CC)Cc2ccccc2)c1C (configuration not stated),.,?,i,i,.,?
Cc1ccc(N(C)C(=O)c2cnc(N3CCOCC3)c3ccccc23)cc1C,.,?,i,i,.,23.1µM*
COCCn1c(C)cc(O)c(C(c2ccccc2)N2CCN(c3ccccc3F)CC2)c1=O (configuration not stated),.,-1.2%,i,i,.,-10.6%
COc1cc(/C=C(\C#N)C(=O)Nc2cccc(C(=O)O)c2)ccc1OCc1ccc(F)cc1,-7.0%,-11.1%,i,i,3.6%,-5.5%
CCOC(=O)C1(C)CCN1C(=O)c1cccs1 (configuration not stated),7.4%,-10.0%,i,i,28.4%,-4.7%
O=C(OCCC12CC3CC(CC(C3)C1)C2)c1ccc(NCc2cc(O)ccc2O)cc1,6.51µM*,2.06µM*,14.6µM*,?,7.31µM*,1.84µM*
COc1ccc(C(=O)Nc2nnc(S(=O)(=O)N3CCCc4ccccc43)s2)cc1,.,-3.0%,i,i,.,-1.6%
COc1cccc(CN=c2c([N+](=O)[O-])nn(-c3ccccc3C)n2O)c1,-3.0%,?,i,?,-1.6%,23.1µM*
Clc1ccccc1Cn1nnc2c(N3CCCC3)ncnc21,?,?,i,i,20µM*,?
CN1CCN(c2ncnc3scc(-c4ccccc4Cl)c23)CC1,-13.8%,9.2µM*,i,i,-5.4%,?
c1ccc2nc3c(cc2c1)CCCCC3,1.7%,13µM*,i,i,1.9%,18.4µM*
Cc1ccc(N2C(=O)CCSC23C(=O)N(Cc2ccccc2)c2ccccc23)cc1F (configuration not stated),.,11.6µM*,i,?,.,20.6µM*
